PubChem BioAssay (EPA / NIEHS)
Results filed as inconclusive are left out. Activity calls are given as the source filed them. The calls were made as follows: active = hit-call score of the fitted dose curve at least 0.9, where 1 is the maximum; inconclusive = response in the unintended direction; inactive = score below 0.9.

Test: Tanguay_ZF_120hpf_AXIS_legacy: (Legacy) Oregon State University Tanguay Lab 120 Hour Post-fertilization zebrafish Assay for Body Axis Malformation (AID 2283635)
Summary of the method: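 Each dechorionated embryo was exposed alone from 6 hpf, with DMSO at 0.64% (vol/vol) and trimethyltin chloride 5 uM as positive control. Axis malformation was recorded at 120 hpf unless the embryo had died.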

Row | Structure (SMILES) | outcome
1 | CO[C@@H]1COCC[C@@H]1N[C@@H]1CC[C@@](C(=O)N2CCc3ncc(C(F)(F)F)cc3C2)(C(C)C)C1 | inactive
2 | OCC(CO)n1cnc(-c2ccc(F)cc2)c1-c1ccnc(Oc2ccccc2)n1 | inactive
3 | CN(C)CCCN(C)CCCN(C)C | inactive
4 | CN(C)C(=O)NC1(c2ccccc2)CCN(CC[C@@]2(c3ccc(F)c(F)c3)CN(C(=O)c3ccccc3)CCO2)CC1 | inactive
5 | NC(=Nc1ccccc1)Nc1ccccc1 | inactive
6 | COc1ccc(OC(F)(F)F)cc1CN[C@H]1CCCN[C@H]1c1ccccc1 | inactive
7 | O=[Si]=O | inactive
8 | Cc1cc(SC2=C(O)C[C@@](CCc3ccc(N)cc3)(C(C)C)OC2=O)c(C(C)(C)C)cc1CO | inactive
9 | O=C(O)c1cccnc1 | inactive

Test: Tanguay_ZF_120hpf_EYE_legacy: (Legacy) Oregon State University Tanguay Lab 120 Hour Post-fertilization zebrafish Assay for Eye Malformation (AID 2283636);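 also: binary presence or absence of eye malformation scored by brightfield in 120 hpf larvae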
Summary of the method: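 5D wild-type embryos, pronase-dechorionated at 4 hpf; static exposure 6–120 hpf, 28C, dark; DMSO 0.64% final; 5uM trimethyltin chloride positive control. Binary eye-defect scoring at 120 hpf; dead embryos not scored.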

Row | Structure (SMILES) | outcome
10 | CC1=C(C)S(=O)(=O)CCS1(=O)=O | inactive
11 | Cc1cn([C@H]2C=C[C@@H](CO)O2)c(=O)[nH]c1=O | inactive
12 | O=C(N[C@@H](c1ccccc1)[C@@H]1CCCCN1)c1cccc(C(F)(F)F)c1Cl | inactive
13 | CCCCC(CC)COP(=O)(OCC(CC)CCCC)OCC(CC)CCCC (stereo not given) | inactive
14 | COC(=O)CCCC(=O)OC | inactive
15 | CCCCCCCCCCCCCCCCO | inactive
16 | CC(N)=O | inactive
17 | CCCCCCC(CCCCCCCCCCC(=O)OCC(COC(C)=O)OC(C)=O)OC(C)=O (stereo not given) | inactive
18 | C=CCCCCCCCCCCCC | inactive
19 | CC(=O)S[C@H](C(=O)N[C@H]1Cc2ccccc2[C@H]2CCC[C@@H](C(=O)O)N2C1=O)C(C)C | inactive
20 | CCCCCCC(C=O)=Cc1ccccc1 | inactive
21 | CCCCc1nc2cccnc2n1Cc1ccc(-c2ccccc2-c2nnn[nH]2)cc1 | inactive
22 | CC(C)c1cccc(C(C)C)c1NC(=O)NS(=O)(=O)c1cc(C(C)(C)O)co1 | inactive
23 | CC(C)(C)c1ccccc1 | inactive
24 | O=C(NS(=O)(=O)/C=C/c1cccs1)c1ccc(F)cc1Br | inactive
25 | CC1(C)C(=O)NC(=O)N1CO | inactive
26 | CC(=O)O[C@]1(C(C)=O)CC[C@H]2[C@@H]3C=C(Cl)C4=CC(=O)[C@@H]5C[C@@H]5[C@]4(C)[C@H]3CC[C@@]21C | inactive
27 | CC(=O)[C@@]1(O)CC[C@H]2[C@@H]3CCC4=CC(=O)CC[C@]4(C)[C@H]3CC[C@@]21C | inactive
28 | CS(=O)(=O)c1ccc([C@@H](C[C@H]2CCC(=O)C2)C(=O)Nc2cnccn2)cc1Cl | inactive
29 | CO[C@@H]1COCC[C@@H]1N[C@@H]1CC[C@@](C(=O)N2CCc3ncc(C(F)(F)F)cc3C2)(C(C)C)C1 | inactive
30 | CN(C)CCCN(C)CCCN(C)C | inactive
31 | CN(C)C(=O)NC1(c2ccccc2)CCN(CC[C@@]2(c3ccc(F)c(F)c3)CN(C(=O)c3ccccc3)CCO2)CC1 | inactive
32 | NC(=Nc1ccccc1)Nc1ccccc1 | inactive
33 | COc1ccc(OC(F)(F)F)cc1CN[C@H]1CCCN[C@H]1c1ccccc1 | inactive
34 | O=[Si]=O | inactive
35 | Cc1cc(SC2=C(O)C[C@@](CCc3ccc(N)cc3)(C(C)C)OC2=O)c(C(C)(C)C)cc1CO | inactive
36 | CCCCCCCCCC[N+](C)(C)[O-] | inactive
37 | O=C(O)c1cccnc1 | inactive

Test: Tanguay_ZF_120hpf_SNOU_legacy: (Legacy) Oregon State University Tanguay Lab 120 Hour Post-fertilization zebrafish Assay for Snout Malformation (AID 2283637)
Summary of the method: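 Binary brightfield scoring of snout malformation at 120 hpf. Dechorionated 5D wild-type embryos, one per well, static exposure from 6 hpf at 28C, sealed and dark; final DMSO 0.64% (vol/vol), DMSO as baseline; 5uM trimethyltin chloride positive control.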

Row | Structure (SMILES) | outcome | AC50
38 | COc1ccc(C(=O)Nc2nc3ccccc3c(NCc3ccccc3)c2C#N)cc1 | inactive | –
39 | Cc1cn([C@H]2C=C[C@@H](CO)O2)c(=O)[nH]c1=O | inactive | –
40 | O=C(N[C@@H](c1ccccc1)[C@@H]1CCCCN1)c1cccc(C(F)(F)F)c1Cl | inactive | –
41 | CCCCC(CC)COP(=O)(OCC(CC)CCCC)OCC(CC)CCCC (stereo not given) | inactive | –
42 | COC(=O)CCCC(=O)OC | inactive | –
43 | CCCCCCCCCCCCCCCCO | inactive | –
44 | CC(N)=O | inactive | –
45 | CCCCCCC(CCCCCCCCCCC(=O)OCC(COC(C)=O)OC(C)=O)OC(C)=O (stereo not given) | inactive | –
46 | CC(=O)S[C@H](C(=O)N[C@H]1Cc2ccccc2[C@H]2CCC[C@@H](C(=O)O)N2C1=O)C(C)C | inactive | –
47 | CCCCCCC(C=O)=Cc1ccccc1 | inactive | –
48 | CCCCc1nc2cccnc2n1Cc1ccc(-c2ccccc2-c2nnn[nH]2)cc1 | inactive | –
49 | CC(C)c1cccc(C(C)C)c1NC(=O)NS(=O)(=O)c1cc(C(C)(C)O)co1 | inactive | –
50 | CC(C)(C)c1ccccc1 | – | 5.01 µM (active)
51 | O=C(NS(=O)(=O)/C=C/c1cccs1)c1ccc(F)cc1Br | inactive | –
52 | CC1(C)C(=O)NC(=O)N1CO | inactive | –
53 | CC(=O)O[C@]1(C(C)=O)CC[C@H]2[C@@H]3C=C(Cl)C4=CC(=O)[C@@H]5C[C@@H]5[C@]4(C)[C@H]3CC[C@@]21C | inactive | –
54 | CC(=O)[C@@]1(O)CC[C@H]2[C@@H]3CCC4=CC(=O)CC[C@]4(C)[C@H]3CC[C@@]21C | inactive | –
55 | CS(=O)(=O)c1ccc([C@@H](C[C@H]2CCC(=O)C2)C(=O)Nc2cnccn2)cc1Cl | inactive | –
56 | CO[C@@H]1COCC[C@@H]1N[C@@H]1CC[C@@](C(=O)N2CCc3ncc(C(F)(F)F)cc3C2)(C(C)C)C1 | inactive | –
57 | OCC(CO)n1cnc(-c2ccc(F)cc2)c1-c1ccnc(Oc2ccccc2)n1 | inactive | –
58 | CN(C)CCCN(C)CCCN(C)C | inactive | –
59 | CN(C)C(=O)NC1(c2ccccc2)CCN(CC[C@@]2(c3ccc(F)c(F)c3)CN(C(=O)c3ccccc3)CCO2)CC1 | inactive | –
60 | NC(=Nc1ccccc1)Nc1ccccc1 | inactive | –
61 | COc1ccc(OC(F)(F)F)cc1CN[C@H]1CCCN[C@H]1c1ccccc1 | inactive | –
62 | O=[Si]=O | inactive | –
63 | Cc1cc(SC2=C(O)C[C@@](CCc3ccc(N)cc3)(C(C)C)OC2=O)c(C(C)(C)C)cc1CO | inactive | –
64 | CCCCCCCCCC[N+](C)(C)[O-] | inactive | –
65 | O=C(O)c1cccnc1 | inactive | –
